Bioassay records deposited in PubChem by Broad Institute.
The entries come from a sample that favours hits as a whole.
PD-1 reverse act – reversal of PD-1 mediated T-cell inhibition | 29,000 tested, under 10 active | primary human CD4 T cells, PD-L1 beads, CellTiter-Glo 96 h | activation, % (concentration not given with the values); call rule not given here;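 also: 0% = median vehicle wells and 100% = positive control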
NOMO-1 viab – STK33 inhibitor candidate reducing NOMO-1 cell viability | NOMO-1 AML viability, CellTiter-Glo luminescence, 72 h | inhibition, % (test concentration not listed) | hit rate 7.5% among 37,000; in the data active = inhibition above about 80%; inconclusive = no clear call, values can overlap the other calls
ROS inducer – inducers of reactive oxygen species in cancer cells; U2OS ROS induction, H2DCF-DA fluorescence; ROS induction (% of piperlongumine), % at 10 µM; hit rate 2% among 46,000; in the data active = ROS induction above about 79%, passing the limit was not always enough; inconclusive = no clear call, values can overlap the other calls;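 also: 0% = DMSO vehicle median and 100% = reference compound median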
Active calls of the source: *; ? = inconclusive; · = not tested or not shown.

SMILES	PD-1 reverse act	NOMO-1 viab	ROS inducer
N[C@H]1C[C@@H]1c1ccccc1	0	31	-12
COc1cc([C@@H]2c3cc4c(cc3[C@H](OC(C)=O)[C@H]3COC(=O)[C@@H]23)OCO4)cc(OC)c1OC	·	108*	-11
C[C@H]1CC[C@@H]2[C@@H](C)[C@H]3[C@H](C[C@H]4[C@@H]5CC=C6CC(O[C@@H]7O[C@H](CO)[C@@H](O)[C@H](O[C@@H]8O[C@H](CO)[C@@H](O)[C@H](O)[C@H]8O)[C@@H]7O[C@@H]7O[C@@H](C)[C@H](O)[C@@H](O)[C@H]7O)CC[C@]6(C)[C@H]5CC[C@]34C)N2C1 (stereo not given in full)	-5	110*	-26
CC(=O)OCC(=O)[C@H]1CC[C@H]2[C@@H]3CC[C@H]4C[C@H](O)CC[C@]4(C)[C@H]3C(=O)C[C@]12C	·	23	-2
CN(C)C(=O)Oc1ccnc(SCc2c(F)cccc2Cl)n1	1	68	-6
C[C@]12CC[C@H](O)C[C@H]1CC[C@@H]1[C@@H]2CC[C@]2(C)[C@@H](C3=CC(=O)OC3)CC[C@]12O	·	120*	1
C/C=C(/C)C(=O)O[C@H]1C(C)=C2[C@H]([C@@H]1OC(=O)CCCCCCC)[C@@](C)(OC(C)=O)C[C@H](OC(=O)CCC)[C@@]1(O)[C@H]2OC(=O)[C@@]1(C)O	·	122*	13
O=C(CCl)c1cc(Br)c(Br)s1	-26	99*	-9
Cc1cc(OCc2c(F)cccc2Cl)c2c3c(c(=O)oc2c1)CCCC3	·	·	-3
CCC[C@H]1C[C@H]2OC(=O)c3c(cc(OC)c(OC)c3O)[C@H]2O1	2	14	0
CCN1C[C@]2(C)CC[C@H](OC)[C@@]34C1[C@@]1(OCO[C@@]15C[C@H](OC)[C@H]1C[C@]3(O)[C@@H]5[C@H]1OC)[C@@H](OC(C)=O)[C@H]24	·	11	6
CC1(C)CC(=O)C2=C(C1)OC(N)=C(C(=O)OC(C)(C)C)C21C(=O)Nc2ccccc21 (stereo not given)	1	15	10
Cc1c(O)c(C(=O)O)c(O)c2c1[C@H](C)[C@@H](C)OC2=O	1	-9	14
CO/C1=C/C(C)=C/[C@@H](C)[C@@H](O)[C@@H](C)C/C(C)=C/C=C\[C@H](OC)[C@@H]([C@@H](C)[C@@H](O)[C@H](C)[C@@]2(O)C[C@@H](O)[C@H](C)[C@@H](C(C)C)O2)OC1=O	-33	142*	0
CC1=CC(=O)C2=C(C)C[C@H](O)[C@@H]3[C@H](OC(=O)[C@H]3C)[C@H]12	·	-13	0
CCc1cccc(C)c1N(C(=O)CCl)C(C)COC (stereo not given)	·	14	1
COc1ccc(CN2CCN(Cc3ccccc3C)CC2)cc1	·	·	-6
C[C@H]1O[C@@H](O[C@H]2CC[C@]3(CO)C4CC[C@]5(C)[C@@H](C6=CC(=O)OC6)CC[C@]5(O)C4CC[C@H]3C2)[C@H](O)[C@H](O)[C@@H]1O (stereo not given in full)	·	·	-4
COC1CC(O[C@H]2CC[C@@]3(C)C(CCC4C3CC[C@]3(C)C(C5=CC(=O)OC5)CCC43O)C2)OC(C)C1OC1OC(COC2OC(CO)C(O)C(O)C2O)C(O)C(O)C1O (stereo not given in full)	-6	119*	-7
C[C@H]1O[C@@H](O[C@H]2[C@@H](O)C[C@H](O[C@H]3[C@@H](O)C[C@H](O[C@H]4CC[C@]5(C)C6CC[C@]7(C)[C@@H](C8=CC(=O)OC8)CC[C@]7(O)C6CC[C@@H]5C4)O[C@@H]3C)O[C@@H]2C)C[C@H](O)[C@@H]1O (stereo not given in full)	·	111*	11
C[C@H]1O[C@@H](O[C@H]2C[C@@H](O)[C@]3(CO)C4C(CC[C@]3(O)C2)[C@@]2(O)CC[C@H](C3=CC(=O)OC3)[C@@]2(C)C[C@H]4O)[C@@H](O)[C@@H](O)[C@H]1O (stereo not given in full)	-29	121*	7
CCN1C[C@]2(COC)CC[C@H](O)[C@]34C1[C@H](C[C@H]23)[C@@]1(O)C[C@H](OC)[C@H]2C[C@@H]4[C@@H]1[C@H]2OC(C)=O	·	7	0
O=c1c2ccccc2nc(C(F)(F)F)n1-c1ccccc1	4	4	1
CC(C)C[C@H]1C(=O)N2CCC[C@H]2[C@]2(O)O[C@](NC(=O)[C@@H]3C=C4c5cccc6[nH]cc(c56)C[C@H]4N(C)C3)(C(C)C)C(=O)N12	·	?	120*
COc1cc(C2c3cc4c(cc3CC3COC(=O)C32)OCO4)cc(OC)c1OC (stereo not given)	-9	118*	14
SMILES	PD-1 reverse act	NOMO-1 viab	ROS inducer
COc1cc2c(cc1OC)C13CCN(C)CC4=CCOC5CC(=O)N2C1C5C4CC3=O (stereo not given)	0	23	-5
C[C@@H]1CN([C@H](C)CO)C(=O)CCCn2cc(nn2)CO[C@@H]1CN(C)C(=O)Oc1ccc2ccccc2c1	·	·	31
C[C@@H]1O[C@@H](O[C@H]2C[C@@H](O)[C@]3(CO)C4C(CC[C@]3(O)C2)[C@@]2(O)CC[C@H](C3=CC(=O)OC3)[C@@]2(C)C[C@H]4O)[C@H](O)[C@H](O)[C@H]1O (stereo not given in full)	·	107*	-2
COc1ccc2c(c[n+](C)c3c4cc5c(cc4ccc23)OCO5)c1OC	-59	142*	43
CCC(O)CC1CCCC(CC(O)c2ccccc2)N1C (stereo not given)	1	51	-5
COc1ccc2c(c1OC)CN1CCc3cc4c(cc3C1C2)OCO4 (stereo not given)	·	15	-10
Oc1ccc2c3c1OC1[C@@H](O)CC[C@@]4(O)[C@@H](C2)N(CC2CCC2)CC[C@]314 (stereo not given in full)	·	3	-11
CC[C@@H](C)C(=O)O[C@H]1[C@H](O)[C@H]2[C@@H](CN3C[C@@H](C)CC[C@H]3[C@@]2(C)O)C2C[C@]34O[C@@]5(O)[C@@H](OC(=O)[C@](C)(O)CC)CC[C@@]3(C)[C@@H]5[C@@H](OC(C)=O)[C@@H](OC(C)=O)[C@H]4[C@@]21O (stereo not given in full)	2	15	4
C[C@H]1CC[C@@H]2[C@@H](C)[C@H]3[C@H](C[C@H]4[C@@H]5CC=C6C[C@@H](O[C@@H]7O[C@H](CO)[C@H](O)[C@H](O[C@@H]8O[C@H](CO)[C@@H](O)[C@H](O)[C@H]8O)[C@H]7O[C@@H]7O[C@@H](C)[C@H](O)[C@@H](O)[C@H]7O)CC[C@]6(C)[C@H]5CC[C@]34C)N2C1	0	32	24
OCC1OC(n2cnc3cc(Cl)c(Cl)cc32)[C@@H](O)[C@H]1O (stereo not given in full)	2	40	-8
COC(=O)[C@@]12C(=O)C(C)C(=O)[C@]1(C)C(C)=C[C@H]1[C@]3(C=O)CC[C@H](OC(C)=O)C(C)(C)[C@H]3CC[C@@]12C (stereo not given in full)	·	·	2
CC(=O)OC1CCC2(C)C(CC[C@@H]3[C@@H]2CCC2(C)C(C4=CC(=O)OC4)CCC32O)C1 (stereo not given in full)	-16	109*	43
CC(=O)NC1C(OC2OC(CC(O)C3OC(n4ccc(=O)[nH]c4=O)C(O)C3O)C(O)C(O)C2NC(=O)/C=C/CCCCCCCCCC(C)C)OC(CO)C(O)C1O (stereo not given)	-4	108*	-13
CCC12CCCN3CCC4(c5ccc(OC)c(O)c5N(C(C)=O)C4CC1)C32 (stereo not given)	0	20	6
COC(=O)c1c(C)n(CCCOC(C)C)c2c1cc(O)c1ccccc12	-2	4	53
CC[C@@H](CO)NC(=O)[C@@H]1C=C2c3cccc4c3c(cn4C)C[C@H]2N(C)C1	2	-9	0
COCc1cc(OC(=O)N(C)C)nc(-c2ccncc2)n1	-1	22	10
O=C(O)C1C2CCC(O2)C1C(=O)NCCc1ccccc1 (stereo not given)	-12	69	-1
C=CC/C=C\C/C=C\CCCCCCCc1cc(O)cc(O)c1	1	109*	-2
COc1ccccc1CN1CCN(Cc2ccccc2)CC1	·	·	12
c1cncc(C2Nc3ccccc3-n3cccc32)c1 (stereo not given)	-6	72	-4
Cc1cc(C(F)F)n2nc(C(=O)Nc3ccc(Cl)cc3C(=O)c3ccccc3)nc2n1	5	-21	-20
CC[C@H]1CN2CC[C@H]1C[C@@H]2[C@@H](O)c1ccnc2ccc(OC)cc12	1	23	18
COc1ccc2c(c1OC)C(=O)O[C@H]2[C@H]1c2cc3c(cc2CCN1C)OCO3	·	15	7
